Measured values taken from PubChem BioAssay AID1566 (Sanford-Burnham Center for Chemical Genomics, 2009).
Hit rate of the full screen: of about 290,000 compounds, about 1,800 (0.62%) were called active. This excerpt belongs to a sample that is enriched for actives. Values without a mark were called inactive. Cut-off read from the data, not from the text of the source: active = inhibition above about 50%; inactive = the rest.

Experiment: NOD2 signaling inhibitors, cell-based, luminescence, uHTS, HEK293 (AID 1566)
Settings: HEK293 NOD2/NF-kB luciferase reporter, at 4 µM, stronger effect = higher value

SMILES	inhibition
O=C(CCNC(=O)c1ccco1)Nc1ccccc1N1CCOCC1	-4.7%
O=C(NCCc1ccccc1)C1CCCN(c2ncnc3c2nc2n3CCCCC2)C1 (configuration not stated)	18.5%
CCSc1nsc(NC(=O)Nc2ccccc2F)n1	-32.2%
Cc1ccc(CN(CC(=O)NCCc2ccccc2)C(=O)CCCC(=O)Nc2cc(C)on2)cc1	-8.6%
CCOc1ccc(/C=C/C(=O)Nc2ccc3[nH]c(=O)[nH]c3c2)cc1	6.2%
Nc1ccc2c(c1)OC1(CCCCC1)O2	13.4%
Cc1c(/C(O)=C2/C(=O)C(=O)N(CCN(C)C)C2c2ccc(C(C)C)cc2)cnn1-c1ccccc1 (configuration not stated)	28.4%
Cc1sc2ncnc(N[C@@H](CCC(=O)O)C(=O)O)c2c1C	2.8%
CCSC1=C(C#N)C2(CCCCC2)C(C#N)C(=O)N1 (configuration not stated)	10.3%
COCCNC(=O)C1CC(c2ccc([N+](=O)[O-])cc2)=NO1 (configuration not stated)	21%
COc1ccc2[nH]c(C)c(CCNC(=S)Nc3cccc(C)c3)c2c1	-5.2%
Cc1nc2cc(-c3ccccc3)sc2c(=O)n1N	54.8% (active)
CC(=O)Nc1cc2ccccc2oc1=O	9%
Cc1ccccc1Nc1ccc2nonc2c1[N+](=O)[O-]	17.9%
COc1cccc(C2CNC3(CCCC(C)C3)c3[nH]c4ccccc4c32)c1OC (configuration not stated)	-9%
O=C(O)c1cccc(CN2C(=O)S/C(=C/c3cccc([N+](=O)[O-])c3)C2=O)c1	-10.3%
CCOc1ncccc1C(=O)N1CCN(C(c2ccccc2)c2ccccc2)CC1	43.5%
CC(C)(C)NS(=O)(=O)CC12CCC(CC1=O)C2(C)C (configuration not stated)	50.9% (active)
CC(C)CC(NC(=O)OC(C)(C)C)C(=O)NC(C(=O)N1CCCC1C(N)=O)C(C)C (configuration not stated)	4.1%
COc1ccc(NC(=O)CSc2ncnc3c2sc2ccccc23)c(OC)c1	-3.6%
COC(=O)c1ccccc1NC(=O)CSc1nnc(-c2cccnc2)o1	-6.6%

SMILES	inhibition
CC1=CC(=C2C(=O)c3ccccc3C2=O)C=C(C)O1	-31.6%
CS(=O)(=O)c1cc([N+](=O)[O-])c(Sc2nc3ccccc3[nH]2)c([N+](=O)[O-])c1	4.3%
Cc1ccccc1-n1nnnc1SC1CCOC1=O (configuration not stated)	5.6%
Cc1cc(-c2ccc([N+](=O)[O-])cc2)nc2ccccc12	-13.5%
Cc1ccc(S(=O)(=O)c2c(N)n(CCN3CCOCC3)c3nc4ccccc4nc23)cc1C	-39.8%
Nc1nc(Nc2cccc(Cl)c2)nc(NCCO)c1[N+](=O)[O-]	15.3%
CCN1CCN(C2=C(NS(=O)(=O)c3ccc(C)cc3)C(=O)c3ccccc3C2=O)CC1	38%
Cc1c(NC(=O)c2ccccc2)cccc1[N+](=O)[O-]	21.3%
CC(NS(=O)(=O)c1ccc(Cl)cc1)C(=O)N1CCOCC1 (configuration not stated)	-4.3%
C=CCSc1nc2ccccc2n1Cc1nnc(-c2cccs2)o1	8.9%
CCCS(=O)(=O)c1nc(S(=O)(=O)c2ccc(C)cc2)c(N2CCN(CC)CC2)s1	-12.7%
CC(=O)N1CCN(c2ccc(NC(=S)NC(=O)COc3ccc(C(C)(C)C)cc3)cc2)CC1	68.1% (active)
C=CCNC(=O)NC(=O)Cn1c(=O)c2c(ncn2CC)n(Cc2ccccc2)c1=O	17.8%
Cc1cc(-c2nnc(SCC(=O)c3ccc(Cl)cc3)o2)no1	1.2%
COCCCn1c(SCC(=O)Nc2ccc(NC(C)=O)cc2)nc2sc3c(c2c1=O)CCC3	11.9%
O=C(COC(=O)CCC(=O)c1cccs1)Nc1ccc(Cl)cn1	-14%
N/C(=N\c1nc(CSc2ccc(Cl)cc2)cc(=O)[nH]1)Nc1ccccc1C(F)(F)F	2.8%
Cc1cc(C)cc(OCC(=O)Nc2ccncc2)c1	29.4%
CCCN1C(=O)/C(=C/c2c(N3CCNC(=O)C3CC(=O)OCC)nc3c(C)cccn3c2=O)SC1=S (configuration not stated)	44.3%
O=C(N/N=C/c1cc([N+](=O)[O-])ccc1O)c1ccc(COc2ccc3c(c2)CCC3)o1	50.4% (active)
Nc1ccc(-c2nc3c(Cl)c(N)ccc3[nH]2)cc1	-6.6%

SMILES	inhibition
COc1ccccc1CN1CCNC(=O)C1CC(=O)NCCCN1CCCC1=O (configuration not stated)	-4.3%
OCCCCCNc1ncnc2ccccc12	40.1%
COCCNC(=S)N1CCN(c2nc(-c3ccc(Cl)cc3)cs2)CC1	35.9%
CCc1ccc(N2CN(Cc3ccco3)CNC2=S)cc1	4.9%
CCOc1ccc(-c2ccc(SCC(=O)Nc3nnc(CC)s3)nn2)cc1	-117%
Cc1csc(Nc2ccccc2C(F)(F)F)n1	-3.5%
O=[N+]([O-])c1ccc(N2CCN(c3ccc(Cl)nn3)CC2)c(Cl)c1	-52.2%
CCOC(=O)Cc1ccc(NC(=O)c2ccc(C(C)(C)C)cc2)cc1	61.9% (active)
Cc1nc(SCC(=O)Nc2ccnc3ccccc23)n[nH]1	17.9%
Cc1cccc(Nc2ncnc(N)c2[N+](=O)[O-])n1	32%
Cc1oc2c(c1C(=O)O)C(=O)c1ccccc1C2=O	19%
COc1ccc(NS(=O)(=O)/C=C/c2ccccc2)cc1	17.1%
CCc1cc2c3c(c1)C(C)CC(C)(C)N3C(=O)C2=O (configuration not stated)	11.8%
CCc1ccc(-c2nc(CSCC(=O)NCc3ccco3)c(C)o2)cc1	50% (active)
COc1ccc(-c2nn(-c3ccccc3)cc2/C=N/O)cc1	9.4%
Cc1ccc(C)c(OCC(=O)Nc2nc3ccc([N+](=O)[O-])cc3s2)c1	25.2%
CCOC(=O)C(=CNc1ccc(C#N)cc1)C(=O)OCC	8.2%
Cc1nnc(SCC(=O)Nc2ccc([N+](=O)[O-])cc2)n1CC1CCCO1 (configuration not stated)	2.5%
Cc1cc(/C=C2\SC(=O)N(C)C2=O)c(C)n1-c1ccc(O)cc1	0.7%
O=C1c2ccccc2C(=O)c2c1oc(C(F)(F)F)c2C(=O)c1ccccc1	77.4% (active)
